Laboratory results reported in PubChem BioAssay (Tox21).
Several values for one entry are separate records, joined by “and”; a condition that tells them apart may be missing. Equal entries are not always repeated. Results filed as inconclusive are left out. Activity calls are given as the source filed them. Unless noted, calls follow the shape of the dose curve; as a rule, active = well fitted curve in the direction sought with a large enough effect in the repeat runs; inconclusive = weak or mixed curves; inactive = no such curve, though single readings can be large; an effect the other way counts as inactive or inconclusive.

What was measured:
[1] = qHTS assay to identify small molecule agonists of the RXR signaling pathway - cell viability counter screen (AID 1159529); also: nearly all actives have a fitted effect of over 50% in size; also: potency is read from the fitted curve at half-maximal effect
Summary of the method: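 Tox21 10K compounds were tested for cytotoxicity against GeneBLAzer RXR-alpha HEK 293T cells grown in 2% charcoal-stripped FBS. Exposure lasted 16 hr at 37 C, 5% CO2; viability read by CellTiter-Glo luminescence.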

[2] = qHTS assay to identify small molecule antagonists of the retinoid acid receptor (RAR) signaling pathway - cell viability counter screen (AID 1159551); also: nearly all actives have a fitted effect of over 35% in size; also: potency is read from the fitted curve at half-maximal effect
Summary of the method: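 Retinol-stimulated (1 uM final) C3RL4 cells, compound 6 h, 37 C; readout CellTiter-Glo luminescence (ATP) after 30 min RT incubation.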

[3] = qHTS assay to identify small molecule agonists of the hypoxia (HIF-1) signaling pathway - cell viability counter screen (AID 1224844; calls by dose curve; also: nearly all actives have a fitted effect of over 50% in size; also: potency is read from the fitted curve at half-maximal effect)
Summary of the method: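 Cells (HRE-bla ME-180, 2,000 per well) sat 5 hrs at 37C, got compound for 17 hrs, were read for CCF4-AM FRET, and were finally lysed with CellTiter-Glo for a 30 min room-temperature luminescence read.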

[4] = qHTS assay to identify small molecule agonists of H2AX - cell viability counter screen (AID 1224847; calls by dose curve; also: nearly all actives have a fitted effect of over 30% in size; also: potency is read from the fitted curve at half-maximal effect)
Summary of the method: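 Viability of CHO-K1 (wild type) cells after 3 hr compound exposure was measured by CellTiter-Glo luminescence.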

[5] = qHTS RealTime-Glo MT Cell Viability Assay in HEK293 cells - 16 hour (AID 1224872); also: nearly all actives have a fitted effect of over 50% in size; also: potency is read from the fitted curve at half-maximal effect
Summary of the method: (§1)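 HEK293 cells were seeded at 600 cells/well together with NanoLuc luciferase and cell-permeant prosubstrate, preincubated 5 h at 37 C/5% CO2, then given compound in DMSO by pintool. Luminescence from viable-cell prosubstrate reduction was read repeatedly over 40 h.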

[6] = A CellTox Green Cytotoxicity Assay to monitor cytotoxicity in HEK293 cells - 32 hour (AID 1224881); also: nearly all actives have a fitted effect of over 40% in size; also: potency is read from the fitted curve at half-maximal effect
Summary of the method: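 Fluorescence intensity, read at 0, 8, 16, 24, 32 and 40 h of compound treatment, reflected dye binding to DNA of dead HEK293 cells; compounds (23 nL, DMSO) were added 5 h after plating cells with reagent.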

[7] = qHTS RealTime-Glo MT Cell Viability Assay in HEK293 cells - 24 hour (AID 1224886); also: nearly all actives have a fitted effect of over 50% in size; also: potency is read from the fitted curve at half-maximal effect
Summary of the method: as §1

[8] = qHTS assay to identify small molecule agonists of the androgen receptor (AR) signaling pathway in the presence of an antagonist - cell viability counter screen (AID 1259379); also: nearly all actives have a fitted effect of over 25% in size; also: potency is read from the fitted curve at half-maximal effect
Summary of the method: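 Seed MDA-kb2 at 3,000 cells/well; incubate 5 hr, 37C, 0% CO2. Add nilutamide to 3.0uM final, then pin compounds at 15 concentrations. Incubate 16 hr. Add CellTiter-Fluor at 15 hr, read fluorescence after 1 hr.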

[9] = qHTS assay to identify small molecule agonists of the estrogen receptor beta (ER-beta) signaling pathway - cell viability counter screen (AID 1259380); also: potency is read from the fitted curve at half-maximal effect; nearly all actives have a fitted effect of over 30% in size
Summary of the method: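 CellTiter-Glo read, 30 min RT, same wells as bla assay; cells ER-beta-UAS-bla HEK293T; 16 hr compound, 37C; medium 2% charcoal-stripped FBS.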

[10] = qHTS assay to identify small molecule antagonists of the estrogen receptor beta (ER-beta) signaling pathway - cell viability counter screen (AID 1259382); also: nearly all actives have a fitted effect of over 55% in size; also: potency is read from the fitted curve at half-maximal effect
Summary of the method: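 In this multiplexed counter screen, cells were seeded at 2,000 per well in medium with 2% charcoal-stripped FBS and incubated 6 hr before compound and 1nM final E2 were added. Sixteen hours later, ATP-based luminescence reported viability.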

[11] = target: Progesterone receptor (Homo sapiens) (UniProt P06401); assay: qHTS assay to identify small molecule agonists of the progesterone receptor (PR) signaling pathway (AID 1346784; calls by dose curve; also: nearly all actives have a fitted effect of over 30% in size)
Summary of the method: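 The screen uses PR-UAS-bla HEK 293T cells in charcoal-stripped serum (2%). Compounds are applied for 16 hr at 37C after a 6 hr pre-incubation, and reporter activity is detected with a FRET beta-lactamase substrate after 2 hr at room temperature.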

[12] = qHTS assay to identify small molecule antagonists of the progesterone receptor (PR) signaling pathway - cell viability counter screen (AID 1346798); also: nearly all actives have a fitted effect of over 50% in size; also: potency is read from the fitted curve at half-maximal effect
Summary of the method: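 Viability was determined by ATP-based luminescence (CellTiter-Glo) in PR-UAS-bla HEK293T cells cultured in 2% charcoal-stripped serum and incubated 16 hr with compounds under R5020 stimulation.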

[13] = Human pregnane X receptor (PXR) small molecule agonists, qHTS cell viability counter screen (AID 1346977); also: nearly all actives have a fitted effect of over 50% in size; also: potency is read from the fitted curve at half-maximal effect
Summary of the method: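 HepG2 cells stably carrying the PXR-Luc reporter are cultured with 5% charcoal-stripped FBS and treated with compounds for 24hr. CellTiter-Fluor is added at 23hr and fluorescence is read after 1hr.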

[14] = Caspase-3/7 induction in CHO-K1 cells by small molecules, qHTS cell viability counter screen (AID 1346979); also: potency is read from the fitted curve at half-maximal effect; nearly all actives have a fitted effect of over 35% in size
Summary of the method: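 Seeding: 1,500 CHO-K1 cells/well. Rest: 5hr, 37C. Treatment: compounds in DMSO, 16hr. Read: CellTiter-Fluor, 1hr, fluorescence.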

[15] = Caspase-3/7 induction in HepG2 cells by small molecules, qHTS cell viability counter screen (AID 1346981); also: nearly all actives have a fitted effect of over 30% in size; also: potency is read from the fitted curve at half-maximal effect
Summary of the method: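 Viability determined by CellTiter-Fluor fluorescence in HepG2 wells also used for the luminescent Caspase-Glo 3/7 read. Compounds were present for 16 hr at 37 C, 5% CO2 before reagent addition.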

[16] = qHTS RealTime-Glo MT Cell Viability Assay in HepG2 cells - 8 hour (AID 1224873); also: nearly all actives have a fitted effect of over 55% in size; also: potency is read from the fitted curve at half-maximal effect
Summary of the method: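 Real-time viability: cells seeded at 600 per well together with NanoLuc and cell-permeant prosubstrate, compounds added after 5 h incubation. Luminescence tracked at 0, 8, 16, 24, 32 and 40 h of exposure.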

[17] = target: Nuclear receptor subfamily 1 group I member 3 (Homo sapiens) (UniProt Q14994); assay: qHTS assay to identify small molecule agonists of the constitutive androstane receptor (CAR) signaling pathway (AID 1224839); also: nearly all actives have a fitted effect of over 15% in size; also: potency is read from the fitted curve at half-maximal effect
Summary of the method: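 Stable hCAR/CYP2B6-2.2kb HepG2 line in DMEM with 10% FBS; compounds (15 concentrations) and 0.75 uM PK11195 final, 24 h at 37 C/5% CO2, then ONE-Glo luminescence after 30 min.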

[18] = target: Thyrotropin-releasing hormone receptor (Homo sapiens) (UniProt P34981); assay: qHTS assay to identify small molecule agonists of the thyrotropin-releasing hormone receptor (TRHR) signaling pathway (AID 1346891; calls by dose curve;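 also: HEK293 cells expressing TRHR with calcium dye readout; series mostly up to about 58 µM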)
Summary of the method: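 Kinetic fluorescence (3 min, 1 s intervals) reported intracellular calcium after compound transfer onto TRHR-Hek293 cells pre-loaded with dye for 2 h at 37 °C.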

[19] = target: Cytochrome P450 2D6 (Homo sapiens) (UniProt P10635); assay: Cytochrome P450 Family 2 Subfamily D Member 6 (CYP2D6) small molecule antagonists: luciferase reporter qHTS assay (AID 1671196); also: nearly all actives have a fitted effect of over 50% in size; also: potency is read from the fitted curve at half-maximal effect
Summary of the method: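 Each well received CYP2D6 with its proluciferin substrate and chemical, sat 10 min, then got NADPH regeneration solution for 1 h at room temperature. Luminescence in RLU served as the activity measure.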

[20] = target: Cytochrome P450 3A4 (Homo sapiens) (UniProt P08684); assay: Cytochrome P450 Family 3 Subfamily A Member 4 (CYP3A4) small molecule antagonists: luciferase reporter qHTS assay (AID 1671201); also: nearly all actives have a fitted effect of over 50% in size; also: potency is read from the fitted curve at half-maximal effect
Summary of the method: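 Enzyme and proluciferin substrate are mixed with test chemicals for 10 min, then NADPH regeneration system drives turnover for 1 h at room temperature. A detection reagent halts the reaction; luminescence after 20 min gives relative activity.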

Sequence of Nuclear receptor subfamily 1 group I member 3 (Homo sapiens) (Q14994 whole entry, looked up): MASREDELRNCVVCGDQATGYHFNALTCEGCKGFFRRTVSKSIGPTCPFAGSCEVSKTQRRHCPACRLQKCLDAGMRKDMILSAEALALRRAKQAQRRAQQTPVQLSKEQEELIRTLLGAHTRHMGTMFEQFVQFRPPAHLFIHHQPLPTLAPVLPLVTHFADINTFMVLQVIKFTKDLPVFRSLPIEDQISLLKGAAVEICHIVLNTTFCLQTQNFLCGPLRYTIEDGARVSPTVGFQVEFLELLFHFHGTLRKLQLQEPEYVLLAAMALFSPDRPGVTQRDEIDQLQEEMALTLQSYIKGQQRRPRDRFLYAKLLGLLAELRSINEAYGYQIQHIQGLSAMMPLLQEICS
Sequence of Thyrotropin-releasing hormone receptor (Homo sapiens) (P34981 whole entry, looked up): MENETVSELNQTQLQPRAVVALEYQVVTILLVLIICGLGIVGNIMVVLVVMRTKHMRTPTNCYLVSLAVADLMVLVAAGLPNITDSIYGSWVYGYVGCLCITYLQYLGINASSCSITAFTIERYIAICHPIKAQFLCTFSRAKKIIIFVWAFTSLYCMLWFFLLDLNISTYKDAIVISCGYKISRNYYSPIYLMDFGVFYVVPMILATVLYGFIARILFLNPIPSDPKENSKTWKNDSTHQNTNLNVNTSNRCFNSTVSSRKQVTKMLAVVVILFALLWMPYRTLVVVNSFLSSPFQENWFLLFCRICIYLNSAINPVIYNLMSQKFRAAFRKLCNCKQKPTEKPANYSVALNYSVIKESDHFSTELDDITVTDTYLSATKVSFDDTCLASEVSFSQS
Sequence of Progesterone receptor (Homo sapiens) (P06401 whole entry, looked up): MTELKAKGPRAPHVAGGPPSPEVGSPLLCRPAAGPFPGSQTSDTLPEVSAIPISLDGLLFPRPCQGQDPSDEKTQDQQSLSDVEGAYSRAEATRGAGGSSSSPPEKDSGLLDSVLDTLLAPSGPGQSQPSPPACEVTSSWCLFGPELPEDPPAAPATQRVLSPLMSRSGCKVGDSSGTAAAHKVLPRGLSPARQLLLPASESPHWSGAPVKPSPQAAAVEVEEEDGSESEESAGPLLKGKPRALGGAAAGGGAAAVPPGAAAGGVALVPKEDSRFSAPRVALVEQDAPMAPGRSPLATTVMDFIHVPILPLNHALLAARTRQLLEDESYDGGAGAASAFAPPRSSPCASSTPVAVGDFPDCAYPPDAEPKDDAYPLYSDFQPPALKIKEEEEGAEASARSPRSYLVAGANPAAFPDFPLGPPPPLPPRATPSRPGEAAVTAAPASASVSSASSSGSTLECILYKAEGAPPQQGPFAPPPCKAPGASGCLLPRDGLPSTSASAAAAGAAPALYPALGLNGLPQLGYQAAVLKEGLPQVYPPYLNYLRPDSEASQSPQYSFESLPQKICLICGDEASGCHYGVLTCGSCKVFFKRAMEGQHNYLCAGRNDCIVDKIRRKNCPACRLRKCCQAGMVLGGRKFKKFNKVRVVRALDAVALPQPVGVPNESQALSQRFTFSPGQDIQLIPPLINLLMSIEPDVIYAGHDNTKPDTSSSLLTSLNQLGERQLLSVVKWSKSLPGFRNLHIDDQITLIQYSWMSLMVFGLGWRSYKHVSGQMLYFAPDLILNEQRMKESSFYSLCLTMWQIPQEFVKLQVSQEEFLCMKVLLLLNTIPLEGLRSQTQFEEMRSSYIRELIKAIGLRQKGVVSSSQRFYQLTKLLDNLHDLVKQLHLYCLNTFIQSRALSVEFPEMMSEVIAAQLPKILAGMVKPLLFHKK
Sequence of Cytochrome P450 3A4 (Homo sapiens) (P08684 whole entry, looked up): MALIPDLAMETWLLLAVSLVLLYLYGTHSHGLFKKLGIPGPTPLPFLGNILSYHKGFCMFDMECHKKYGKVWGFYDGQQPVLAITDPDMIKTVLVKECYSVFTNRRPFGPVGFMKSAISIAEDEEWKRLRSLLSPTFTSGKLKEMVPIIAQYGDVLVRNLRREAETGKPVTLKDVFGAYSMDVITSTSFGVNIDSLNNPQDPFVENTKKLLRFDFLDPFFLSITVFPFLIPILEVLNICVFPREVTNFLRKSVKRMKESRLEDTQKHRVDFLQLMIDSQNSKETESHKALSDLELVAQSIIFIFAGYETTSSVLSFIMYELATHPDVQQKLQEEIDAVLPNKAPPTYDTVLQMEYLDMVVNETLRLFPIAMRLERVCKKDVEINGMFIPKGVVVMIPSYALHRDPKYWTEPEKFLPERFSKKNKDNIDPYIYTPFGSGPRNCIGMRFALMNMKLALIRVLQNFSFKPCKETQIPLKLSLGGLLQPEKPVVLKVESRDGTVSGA
Sequence of Cytochrome P450 2D6 (Homo sapiens) (P10635 whole entry, looked up): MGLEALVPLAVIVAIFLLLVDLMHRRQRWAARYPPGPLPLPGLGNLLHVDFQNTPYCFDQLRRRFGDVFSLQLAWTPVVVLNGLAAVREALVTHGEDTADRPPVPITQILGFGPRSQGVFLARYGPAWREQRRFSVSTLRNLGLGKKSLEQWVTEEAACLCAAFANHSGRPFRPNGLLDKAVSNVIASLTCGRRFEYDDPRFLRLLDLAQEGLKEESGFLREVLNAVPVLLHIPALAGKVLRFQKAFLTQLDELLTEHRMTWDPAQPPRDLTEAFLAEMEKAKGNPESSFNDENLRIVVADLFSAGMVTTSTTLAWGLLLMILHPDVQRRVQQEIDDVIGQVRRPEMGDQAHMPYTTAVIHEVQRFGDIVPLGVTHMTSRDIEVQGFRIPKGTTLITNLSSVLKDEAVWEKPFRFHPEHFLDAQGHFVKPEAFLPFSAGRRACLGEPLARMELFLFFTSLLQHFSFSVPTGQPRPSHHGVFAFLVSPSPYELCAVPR

| SMILES | Potency [1] | Potency [2] | Potency [3] | Potency [4] | Potency [5] | Potency [6] | Potency [7] | Potency [8] | Potency [9] | Potency [10] | outcome [11] | Potency [12] | Potency [13] | Potency [14] | Potency [15] | Potency [16] | Potency [17] | outcome [18] | Potency [19] | Potency [20] |
| --- | --- | --- | --- | --- | --- | --- | --- | --- | --- | --- | --- | --- | --- | --- | --- | --- | --- | --- | --- | --- |
| C[C@]12CC[C@@H](O)C[C@@H]1CC[C@@H]1[C@@H]2CC[C@]2(C)C(=O)CC[C@@H]12 | 17.4 µM (active) | inactive | 21.9 µM (active) | 101 µM (active) | 38.9 µM (active) | 54.9 µM (active) | 38.9 µM (active) | inactive | 27.3 µM (active) | 43.3 µM (active) | inactive | 48.6 µM (active) | inactive | 61.1 µM (active) | inactive | – | – | – | – | – |
| Oc1c(I)cc(I)cc1I | – | – | 38.9 µM (active) | – | inactive | inactive | inactive | inactive | – | – | inactive | inactive | – | – | inactive | inactive | – | – | – | – |
| Cc1cc(C(C)(C)c2ccc(O)c(C)c2)ccc1O | – | inactive | inactive | 108 µM (active) | 20.8 µM (active) | – | 20.8 µM (active) | – | 29.2 µM (active) | inactive | inactive | – | 20.7 µM (active) | 41.2 µM (active) | 46.2 µM (active) | inactive | 29.2 µM (active) | inactive | 30.2 µM (active) | 1.91 µM (active) |
| CNC(=O)Oc1cc(C)c(SC)c(C)c1 | inactive | inactive | – | inactive | – | – | – | inactive | – | inactive | inactive | inactive | inactive | 54.5 µM (active) | inactive | inactive | 61.1 µM (active) | inactive | inactive | – |
| CCOC(=O)C(O)(c1ccc(Cl)cc1)c1ccc(Cl)cc1 | 31.2 µM (active) and 43.6 µM (active) | – | inactive | 90.7 µM (active) and 56.6 µM (active) | 19.7 µM (active) and 34.7 µM (active) | 44.1 µM (active) | 22.1 µM (active) and 34.7 µM (active) | inactive | – | inactive | inactive | inactive | – | 61.8 µM (active) | – | inactive | 55 µM (active) and 54.5 µM (active) | inactive | – | inactive |
| Nc1ccc([N+](=O)[O-])cc1 | – | – | – | 101 µM (active) | 21.9 µM (active) | 38.9 µM (active) | 24.5 µM (active) | 30.6 µM (active) | 27.3 µM (active) | – | – | 8.63 µM (active) | 34.4 µM (active) | 43.3 µM (active) | 40.9 µM (active) | inactive | – | – | 50.2 µM (active) | – |
| O=S(=O)(C(Cl)(Cl)Cl)C(Cl)(Cl)Cl | 21.9 µM (active) | 61.1 µM (active) | 12.3 µM (active) | 89.8 µM (active) | 12.3 µM (active) | 19.5 µM (active) | 11 µM (active) | 61.1 µM (active) | 21.7 µM (active) | – | inactive | inactive | 61.1 µM (active) | 8.63 µM (active) | 61.1 µM (active) | 38.9 µM (active) | inactive | – | – | 2 µM (active) |
